Assay outcomes (PubChem BioAssay)
Shown are actives, neighbours in structure and some others; about 19% of the full set was active somewhere.
VP16 counter – VP16 counterscreen qHTS for inhibitors of ROR gamma transcriptional activity; AID 2546, 2010; Potency, µM (doses to about 53.6 µM), for inactives: at the highest dose activity, negative = inhibition, hits mostly inhibitors; 3.5% of 310,000 active; Drosophila S2 Gal4-VP16 UAS-luciferase, luminescence, 20 h;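 also: Gal4-VP16 expression switched on by copper sulfate through the metallothionein promoter; nearly all actives have a fitted effect of over 50% in size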
RORgamma inh – qHTS for inhibitors of ROR gamma transcriptional activity; Nuclear receptor ROR-gamma (Mus musculus), P51450; Drosophila S2 Gal4-RORgamma UAS-luciferase reporter, 20 h; Potency, µM (doses to about 53.6 µM), for inactives: top-dose activity change, negative = inhibition, actives largely listed as inhibitors; 5.4% of 310,000 active; AID 2551, 2010; also: nearly all actives have a fitted effect of over 60% in size
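Stably transfected Drosophila Schneider cells are the test system, with ROR gamma fused to Gal4 and luciferase under UAS control; luminescence is read after 20 hr of 700 uM copper sulfate induction at ambient temperature.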
TDP1 block – qHTS Assay for Inhibitors of Tyrosyl-DNA Phosphodiesterase (TDP1) | Tyrosyl-DNA phosphodiesterase 1 (Homo sapiens), Q9NUW8 | recombinant TDP1, AlphaScreen DNA substrate cleavage | Potency, µM (titrated, usually from 130 µM), without a hit: at the highest dose activity change, negative = inhibition, hits mostly inhibitors | 0.28% of 350,000 active | AID 485290, 2010; also: nearly all actives have a fitted effect of over 40% in size
Target sequence (Q9NUW8 whole entry, looked up): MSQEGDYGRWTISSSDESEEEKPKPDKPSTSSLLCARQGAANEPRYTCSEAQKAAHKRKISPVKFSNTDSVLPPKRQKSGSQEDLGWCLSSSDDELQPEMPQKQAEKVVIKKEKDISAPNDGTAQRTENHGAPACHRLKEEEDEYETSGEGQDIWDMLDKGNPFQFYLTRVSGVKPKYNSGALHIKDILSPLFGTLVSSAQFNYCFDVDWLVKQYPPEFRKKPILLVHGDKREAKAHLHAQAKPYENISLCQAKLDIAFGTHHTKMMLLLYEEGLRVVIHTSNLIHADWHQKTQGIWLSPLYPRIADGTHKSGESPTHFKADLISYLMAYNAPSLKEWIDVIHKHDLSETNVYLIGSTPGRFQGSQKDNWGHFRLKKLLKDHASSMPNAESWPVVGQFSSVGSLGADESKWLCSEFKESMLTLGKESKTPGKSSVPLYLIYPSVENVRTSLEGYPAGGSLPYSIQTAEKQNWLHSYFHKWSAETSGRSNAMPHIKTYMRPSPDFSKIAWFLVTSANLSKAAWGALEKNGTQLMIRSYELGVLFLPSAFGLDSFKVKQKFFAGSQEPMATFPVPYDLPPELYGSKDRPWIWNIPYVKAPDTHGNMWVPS
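Recombinant E. coli-expressed Tdp1 (1 nM) preincubated with compound 15 min at RT, then 5'-biotin/3'-phosphotyrosine-FITC DNA substrate (15 nM) added for 5 min. AlphaScreen beads (10 ug/ml) added, 10 min RT; tyrosine-FITC cleavage read as signal loss.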
TDP1 cell CPT – qHTS for Inhibitors of human tyrosyl-DNA phosphodiesterase 1 (TDP1): qHTS in cells in presence of CPT. 12% of 420,000 active. Potency, µM (top dose mostly 46.2 µM), without a hit: at the highest dose activity change, negative = growth inhibition, most hits filed as inhibitors. AID 686979, 2013. chicken DT40 Tdp1-/-;hTDP1 cells + 20 nM CPT, ATP luminescence, 48 h; also: nearly all actives have a fitted effect of over 55% in size
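Chicken DT40 Tdp1-/- cells stably complemented with human TDP1 were seeded at 400 cells/well in medium containing 20 nM camptothecin, exposed to pin-transferred compounds, and grown at 37 °C for at least 48 hr. Viability was read as ATP luminescence.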
TDP1 cell noCPT – qHTS for Inhibitors of human tyrosyl-DNA phosphodiesterase 1 (TDP1): qHTS in cells in absence of CPT. 15% of 420,000 active. AID 686978, 2013. Potency, µM (titrated, usually from 46.2 µM), without a hit: at the highest dose activity change, negative = growth inhibition, hits mostly inhibitors. DT40 Tdp1-/- hTDP1 cells, no CPT, ATP luminescence, 48 h; also: nearly all actives have a fitted effect of over 55% in size
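Growth kinetics read by CellTiter-Glo luminescence after ≥48 hr at 37 °C. Cells: DT40 Tdp1-/- stably carrying human TDP1, 400 per well, compound exposure in the absence of CPT (DMSO vehicle).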
Active calls of the source: *; u = inconclusive; x = not tested or not shown; [ ] = dose if it differs, or a comment. Calls follow the shape of the dose curve; as a rule, active = well fitted curve in the direction sought with a large enough effect; inconclusive = small, poorly fitted or top-dose-only effect, or another doubt; inactive = no such curve, though single readings can be large; an effect the other way counts as inactive or inconclusive. % is scaled to controls: 0 for no effect and ±100 for the full control effect; potency is read from the fitted curve at half-maximal effect.

SMILES	VP16 counter	RORgamma inh	TDP1 block	TDP1 cell CPT	TDP1 cell noCPT
Cc1ccccc1NC(=O)COc1ccc2oc3c(c2c1)CCCC3	x	x	x	16µM*	18µM*
NS(=O)(=O)c1ccc(NC(=O)c2ccc(S(=O)(=O)N3CCc4ccccc43)cc2)cc1	6%	33%	0%	u	u
CC(C)Cn1c(N)c(C(=O)COC(=O)c2cccn2C)c(=O)n(C)c1=O	x	x	1%	15µM*	16µM*
CC(=O)N1c2ccc(S(=O)(=O)N3CCC(C(=O)N4CCN(c5cccc(C(F)(F)F)c5)CC4)CC3)cc2CC1C (stereo unspecified)	u	u	2%	8.2µM*	2.3µM*
Cc1cc(C)nc(SSc2nc(C)cc(C)n2)n1	6.3µM*	5.6µM*	x	u	u
c1ccc(-c2ccccc2OCCCN2CCCCC2)cc1	-12%	-2%	3%	16µM*	15µM*
Cc1cccc(N2CCN(c3ccc4cc(S(=O)(=O)N5CCCCC5)ccc4n3)CC2C)c1 (stereo unspecified)	0%	-16%	0%	12µM*	16µM*
COc1ccc(NC(=S)NC(=O)c2ccc3c(c2)OCCO3)cc1	x	x	4%	u	18µM*
CC(C)c1ccccc1-n1c(-c2cccnc2)n[nH]c1=S	-28%	u	0%	-16%	-19%
CCOC(=O)N1CCN(C(=O)C[C@@H]2C[C@@]3(C(=O)OCC)CCC=C3N(Cc3ccccc3)C2=O)CC1	x	x	x	-18%	-5%
CCCSc1nc2cc(S(=O)(=O)N3CCOCC3)ccc2n1CC	3%	43%	1%	-5%	u
CCCOc1ccccc1C1CC(=O)Nc2cc3c(cc21)OCCO3 (stereo unspecified)	u	u	10%[56.1 µM]	0.73µM*	0.65µM*
Cc1cccn2c(=O)c3cc(C(=O)N4c5ccccc5CC4C)n(C)c3nc12 (stereo unspecified)	-5%	-24%	2%	18µM*	16µM*
O=C1COc2ccc(C(=O)CSc3nnc(Cc4cccs4)n3-c3ccc(Cl)cc3)cc2N1	-22%	-103%	5%	18µM*	18µM*
CN1CCN(c2ncc3nc(CCc4ccccc4)c(=O)n(Cc4ccc(F)cc4)c3n2)CC1	-25%	-44%	x	u	15µM*
COc1cccc(C(=O)N2N=C(c3ccccc3)CC2(O)C(F)(F)F)c1 (stereo unspecified)	20µM*	18µM*	2%	3%	u
Cc1ccc2c(c1)c1c(n2CC(O)CN2CCCCCC2)CCCC1 (stereo unspecified)	-5%	20%	x	u	15µM*
CC(OC(=O)c1cccs1)C(=O)Nc1nc(-c2ccccc2)cs1 (stereo unspecified)	6%	u	2%	u	u
COc1ccc(OC)c(N/C(C)=C/C(=O)c2ccc(C)o2)c1	u	-26%	9%	5%	-11%
CC(C)C[C@@H]1CC2=C(C(=O)OC(C)(C)O2)[C@H](c2ccc(Cl)cc2)O1	x	x	x	u	18µM*
CCC(=O)Nc1ccc(CCC(=O)N2CCCC2)cc1	-4%	-33%	x	11%	-1%
CCc1ccc(CNc2ccc(N3CCN(C(C)=O)CC3)cc2)cc1	16%	5%	12%	-19%	18µM*
CCn1cc(S(=O)(=O)CC(=O)Nc2ccc3c(c2)OCCO3)c2ccccc21	0%	11%	4%	u	-26%
CCCNC(=O)c1cc(C2CCCCN2C(=O)c2cc(C(C)(C)C)nn2C)on1 (stereo unspecified)	x	x	x	21µM*	18µM*
N#Cc1ccc(CSc2nnc(Cc3cccs3)n2Cc2ccco2)cc1	27%	-42%	-9%	u	u
SMILES	VP16 counter	RORgamma inh	TDP1 block	TDP1 cell CPT	TDP1 cell noCPT
COc1ccc(CCC(=O)N2c3ccccc3N=C(c3ccc4c(c3)OCO4)C2C(=O)Nc2ccc(OC)cc2)cc1 (stereo unspecified)	x	x	x	2%	-13%
CC(NC(=O)c1cccs1)c1ccc(Cl)cc1 (stereo unspecified)	x	x	x	0%	1%
CCN(CC)c1ccc(S(=O)(=O)N2CCOCC2)cc1NC(=O)Nc1ccccc1	x	x	0%	u	21µM*
COc1cccc(C(=O)Nc2ccc(NC(C)=O)cc2)c1	17%	12%	6%	19%	-14%
CCn1nc(C)c(C2C(C#N)=C(N)Oc3n[nH]c(C)c32)c1C (stereo unspecified)	25%	-1%	5%	3%	-23%
COc1cc2c(c(OC)c1)C(c1cc(OC)c(OC)c(OC)c1)CC(=O)N2 (stereo unspecified)	x	x	5%	-1%	-16%
CCOc1ccc(Nc2cc(C)nc3ccc(C)cc23)cc1	x	x	x	23µM*	u
COc1cc([N+](=O)[O-])ccc1N1C(=O)CC(Sc2nccc(C)n2)C1=O (stereo unspecified)	u	u	4%	u	u
CN(C)S(=O)(=O)c1cccc(NC(=O)COc2ccccc2C(=O)NCc2ccccc2)c1	x	x	2%	16µM*	u
COc1nc(N/N=C/c2cc3c(cc2Br)OCO3)nc(N2CCOCC2)n1	-12%	12%	7%	u	u
O=C(NC1CC1)C1CC(=O)N(c2cccc(Cl)c2Cl)C1 (stereo unspecified)	19%	-6%	4%	-9%	1%
COc1ccccc1OCC(=O)N/N=C/c1c(O)ccc2ccccc12	2.5µM*	2.8µM*	4%	x	x
C/C(=N\N=C1/NC(=O)C(C)S1)c1ccc([N+](=O)[O-])cc1 (stereo unspecified)	5%	u	3%	0%	-24%
CCN(CC)S(=O)(=O)c1ccc(C)c(NC(=S)N2CCN(c3ccccn3)CC2)c1	9%	14%	x	18µM*	15µM*
